From PubChem BioAssay (NCATS)
Inconclusive results are not listed. Activity calls are given as the source filed them. Unless noted, calls come from the whole dose curve; as a rule, active = well fitted curve in the direction sought with a large enough effect; inconclusive = small, poorly fitted or top-dose-only effect, or another doubt; inactive = no such curve, though single readings can be large; an effect the other way counts as inactive or inconclusive.

What was measured:
[1] = Validation screen for small molecules that induce genotoxicity in human embryonic kidney (HEK293T) cells expressing luciferase-tagged ELG1 (AID 493106); note: 0% is about no effect
Procedure, shortened: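 In this validation screen, increased ELG1-luciferase signal flags compounds causing genetic stress. HEK293T reporter cells are treated 16 hr (37 °C, 5% CO2), developed with ONE-Glo for 30 min at room temperature, and imaged on a CCD-based reader.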

[2] = target: ATPase family AAA domain-containing protein 5 (Homo sapiens) (UniProt Q96QE3); experiment: Validation screen for small molecules that inhibit ELG1-dependent DNA repair in human embryonic kidney (HEK293T) cells expressing luciferase-tagged ELG1 (AID 493107);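 note: cells co-treated with the DNA-damaging agent 5-fluorouridine alongside compound; series mostly up to about 46 µM; % is set by controls: 0 for no effect and ±100 for the full control effect; inhibitors lower the ELG1-luciferase luminescence signal; nearly all actives have a fitted effect of over 70% in size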
Chain of ATPase family AAA domain-containing protein 5 (Homo sapiens) (Q96QE3 whole entry, looked up, the tested form may be a part): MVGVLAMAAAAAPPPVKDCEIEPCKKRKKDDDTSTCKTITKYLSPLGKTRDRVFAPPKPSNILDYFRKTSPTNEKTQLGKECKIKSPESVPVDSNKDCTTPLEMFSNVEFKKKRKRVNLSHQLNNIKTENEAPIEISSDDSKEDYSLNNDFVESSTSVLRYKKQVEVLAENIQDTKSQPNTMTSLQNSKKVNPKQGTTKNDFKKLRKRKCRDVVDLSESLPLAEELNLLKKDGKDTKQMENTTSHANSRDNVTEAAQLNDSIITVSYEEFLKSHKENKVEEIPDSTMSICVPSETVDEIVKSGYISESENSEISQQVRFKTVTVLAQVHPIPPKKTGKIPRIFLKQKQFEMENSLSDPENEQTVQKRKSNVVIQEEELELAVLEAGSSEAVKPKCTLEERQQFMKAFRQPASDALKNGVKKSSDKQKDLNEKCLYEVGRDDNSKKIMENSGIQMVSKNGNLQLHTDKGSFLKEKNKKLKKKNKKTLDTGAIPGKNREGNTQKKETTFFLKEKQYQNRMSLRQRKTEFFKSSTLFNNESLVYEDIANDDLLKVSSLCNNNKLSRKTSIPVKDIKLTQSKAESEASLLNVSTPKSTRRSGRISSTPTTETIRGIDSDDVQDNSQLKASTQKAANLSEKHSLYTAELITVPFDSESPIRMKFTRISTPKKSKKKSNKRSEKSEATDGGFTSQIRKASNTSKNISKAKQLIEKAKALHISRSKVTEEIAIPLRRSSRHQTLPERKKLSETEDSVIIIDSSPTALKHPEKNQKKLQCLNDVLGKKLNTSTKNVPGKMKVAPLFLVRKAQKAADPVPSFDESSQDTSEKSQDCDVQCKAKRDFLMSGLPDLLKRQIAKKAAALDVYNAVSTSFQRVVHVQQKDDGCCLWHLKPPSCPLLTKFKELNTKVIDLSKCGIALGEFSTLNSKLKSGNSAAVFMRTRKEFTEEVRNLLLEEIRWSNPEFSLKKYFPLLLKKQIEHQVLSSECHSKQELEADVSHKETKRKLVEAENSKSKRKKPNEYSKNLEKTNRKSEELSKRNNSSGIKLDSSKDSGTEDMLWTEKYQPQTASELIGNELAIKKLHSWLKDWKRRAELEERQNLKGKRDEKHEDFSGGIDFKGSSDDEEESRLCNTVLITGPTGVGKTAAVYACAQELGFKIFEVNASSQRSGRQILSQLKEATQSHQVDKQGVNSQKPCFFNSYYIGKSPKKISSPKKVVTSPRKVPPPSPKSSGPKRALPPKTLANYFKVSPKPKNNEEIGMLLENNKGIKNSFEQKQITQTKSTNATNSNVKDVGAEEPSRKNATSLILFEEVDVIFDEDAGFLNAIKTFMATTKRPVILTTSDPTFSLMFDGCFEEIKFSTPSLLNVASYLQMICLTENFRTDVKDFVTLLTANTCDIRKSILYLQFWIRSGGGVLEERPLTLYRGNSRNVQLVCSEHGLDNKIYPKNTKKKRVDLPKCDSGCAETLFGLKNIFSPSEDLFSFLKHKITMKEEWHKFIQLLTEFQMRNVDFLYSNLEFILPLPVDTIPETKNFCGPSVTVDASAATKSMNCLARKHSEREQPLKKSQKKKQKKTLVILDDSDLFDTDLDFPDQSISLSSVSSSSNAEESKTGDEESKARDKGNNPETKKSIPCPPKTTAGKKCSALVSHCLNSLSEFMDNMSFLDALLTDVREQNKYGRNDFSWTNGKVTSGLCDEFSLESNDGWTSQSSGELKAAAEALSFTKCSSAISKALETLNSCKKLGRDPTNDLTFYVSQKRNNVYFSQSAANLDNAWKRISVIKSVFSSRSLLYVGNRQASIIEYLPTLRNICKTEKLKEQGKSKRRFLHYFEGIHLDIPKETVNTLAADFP
Procedure, shortened: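 Compounds reducing 5-fluorouridine-driven ELG1-luciferase signal in HEK293T cells were scored; exposure lasted 16 hr at 37 °C with luminescence detected via ONE-Glo.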

[3] = target: Thyrotropin-releasing hormone receptor (Homo sapiens) (UniProt P34981); experiment: qHTS for Small Molecule Agonists and Allosteric Enhancers of Human TRH Receptor: Validation Screen for Agonists (AID 493127;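 active = calcium activation more than 3 SD above the typical response in the agonist read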;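 note: intracellular calcium rise by fluo-8 fluorescence before TRH EC20 addition; 0% is about no effect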); settings: TRH receptor agonist cell assay; at 2 µM; stronger effect = higher value
Chain of Thyrotropin-releasing hormone receptor (Homo sapiens) (P34981 whole entry, looked up): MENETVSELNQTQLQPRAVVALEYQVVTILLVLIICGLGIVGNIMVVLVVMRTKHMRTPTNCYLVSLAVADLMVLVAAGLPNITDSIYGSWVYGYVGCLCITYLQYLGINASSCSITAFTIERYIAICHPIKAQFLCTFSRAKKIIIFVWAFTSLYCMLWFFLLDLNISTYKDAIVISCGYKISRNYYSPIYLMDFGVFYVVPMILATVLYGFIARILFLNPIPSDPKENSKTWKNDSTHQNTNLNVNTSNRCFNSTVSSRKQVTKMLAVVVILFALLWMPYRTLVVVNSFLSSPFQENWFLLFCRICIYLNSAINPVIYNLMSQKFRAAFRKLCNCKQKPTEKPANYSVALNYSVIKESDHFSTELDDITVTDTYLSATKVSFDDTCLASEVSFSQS
Procedure, shortened: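 Kinetic fluorescence assay of agonist-induced calcium release: overnight-plated TRHR cells, room-temperature fluo-8 loading, baseline then compound addition with per-second reads.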

[4] = Nrf2 qHTS screen for inhibitors: Validation (AID 493153; active = well fitted inhibition curve with a large enough effect in the main read-out, with a control signal flat, not every such curve was filed as active); settings: Potency: luciferase luminescence; viability change: measured here: cytotoxicity max response
Procedure, shortened: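 In this counterscreened reporter format, each well gives two signals: CellTiter-Fluor fluorescence for cytotoxicity and ARE-luciferase luminescence for Nrf2 function. A549 ARE_Fluc cells in 5% FBS OPTI-MEM were exposed to compound titrations for 18-24 h.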

[5] = qHTS for Inhibitors of Cell Surface uPA Generation: Validation Assay (AID 493164);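 note: RAW 264.7 macrophage cells exposed to compound for 18 h; 0% is about no effect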
Procedure, shortened: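 Compounds are titrated over seven points (2.45 nM–38.3 uM final) onto pre-plated RAW 264.7 cells and incubated for 18 h. Retained intracellular ATP, measured with ATP-Lite, indicates blocked lethal factor entry.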

[6] = target: Galactokinase (Homo sapiens) (UniProt P51570); experiment: qHTS Validation Assay for Inhibitors of Human Galactokinase (GALK) (AID 493189); note: 0% is about no effect
Chain of Galactokinase (Homo sapiens) (P51570 whole entry, looked up): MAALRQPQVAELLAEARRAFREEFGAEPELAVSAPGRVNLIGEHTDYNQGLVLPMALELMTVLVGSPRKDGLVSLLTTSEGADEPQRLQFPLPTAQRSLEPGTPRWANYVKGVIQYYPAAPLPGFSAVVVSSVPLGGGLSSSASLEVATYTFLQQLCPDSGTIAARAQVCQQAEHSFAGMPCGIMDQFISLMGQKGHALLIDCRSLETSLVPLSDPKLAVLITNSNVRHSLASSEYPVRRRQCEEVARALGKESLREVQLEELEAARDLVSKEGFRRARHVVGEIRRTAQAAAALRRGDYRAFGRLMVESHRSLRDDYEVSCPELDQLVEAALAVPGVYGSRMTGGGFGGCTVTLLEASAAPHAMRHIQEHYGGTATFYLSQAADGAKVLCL
Procedure, shortened: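 5 nM GALK / 100 uM galactose / 35 uM ATP, 20 mM HEPES pH8.0, 5 mM MgCl2, 60 mM NaCl, 1 mM DTT, 0.01% BSA (final). RT 1 h; Kinase-Glo Plus luminescence.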

[7] = Validation screen for small molecules that induce DNA re-replication in SW480 colon adenocarcinoma cells (AID 504364); note: 0% is about no effect
Procedure, shortened: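 Hoechst-stained SW480 nuclei, imaged at 405 nm excitation after 48 hr compound exposure, were counted for elevated DNA content as the re-replication signal.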

[8] = target: Peptidyl-prolyl cis-trans isomerase NIMA-interacting 1 (Homo sapiens) (UniProt Q13526); experiment: qHTS Validation Assay to Find Inhibitors of Pin1 (AID 504536; active = well fitted inhibition curve with a large enough effect in the polarisation, with a control signal flat, not every such curve was filed as active; the % refers to the polarisation;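 note: 0% = full Pin1 enzyme wells and -100% = no-enzyme wells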)
Procedure, shortened: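 Fluorescence polarization competition: compounds (titration) displace HiFluor-488-labeled Pin1-1b peptide from Pin1 (0.3 uM final) in pH 7.5 HEPES buffer with DTT, 10 min at room temperature; %Activity normalized to no-enzyme wells, curves fitted.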

[9] = target: Phosphoglycerate kinase, glycosomal (Trypanosoma brucei brucei) (UniProt P07378); experiment: qHTS Validation Assay to Find Inhibitors of Phosphoglycerate Kinase (AID 504547);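 note: control wells lack PGK and mark full inhibition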
Chain of Phosphoglycerate kinase, glycosomal (Trypanosoma brucei brucei) (P07378 whole entry, looked up): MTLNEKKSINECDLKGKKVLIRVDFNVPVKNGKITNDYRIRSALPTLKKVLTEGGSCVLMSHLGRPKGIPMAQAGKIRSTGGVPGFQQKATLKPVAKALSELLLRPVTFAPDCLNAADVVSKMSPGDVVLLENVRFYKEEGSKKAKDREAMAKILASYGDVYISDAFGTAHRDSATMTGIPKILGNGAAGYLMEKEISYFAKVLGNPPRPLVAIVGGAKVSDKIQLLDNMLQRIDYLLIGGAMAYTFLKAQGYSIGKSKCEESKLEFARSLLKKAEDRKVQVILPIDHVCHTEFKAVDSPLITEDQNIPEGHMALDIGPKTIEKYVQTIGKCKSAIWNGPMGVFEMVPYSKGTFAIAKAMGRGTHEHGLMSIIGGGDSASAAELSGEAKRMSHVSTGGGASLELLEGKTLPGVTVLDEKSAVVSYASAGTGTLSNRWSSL
Procedure, shortened: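 In TEA buffer (100mM, pH 7.6) containing 5mM MgCl2 and 0.01% Tween-20, the GAPDH-coupled PGK reaction proceeded for 60 minutes at room temperature before a single luminescence reading using Kinase-Glo Plus.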

[10] = target: phosphoglycerate mutase (Leishmania major) (UniProt Q4Q090); experiment: qHTS Validation Assay to Find Inhibitors of Phosphoglycerate Mutase (AID 504548);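 note: end-point luminescence from Kinase-GloPlus after the PGAM reaction; series mostly up to about 58 µM; % is set by controls: 0 for no effect and ±100 for the full control effect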
Chain of phosphoglycerate mutase (Leishmania major) (Q4Q090 1-553): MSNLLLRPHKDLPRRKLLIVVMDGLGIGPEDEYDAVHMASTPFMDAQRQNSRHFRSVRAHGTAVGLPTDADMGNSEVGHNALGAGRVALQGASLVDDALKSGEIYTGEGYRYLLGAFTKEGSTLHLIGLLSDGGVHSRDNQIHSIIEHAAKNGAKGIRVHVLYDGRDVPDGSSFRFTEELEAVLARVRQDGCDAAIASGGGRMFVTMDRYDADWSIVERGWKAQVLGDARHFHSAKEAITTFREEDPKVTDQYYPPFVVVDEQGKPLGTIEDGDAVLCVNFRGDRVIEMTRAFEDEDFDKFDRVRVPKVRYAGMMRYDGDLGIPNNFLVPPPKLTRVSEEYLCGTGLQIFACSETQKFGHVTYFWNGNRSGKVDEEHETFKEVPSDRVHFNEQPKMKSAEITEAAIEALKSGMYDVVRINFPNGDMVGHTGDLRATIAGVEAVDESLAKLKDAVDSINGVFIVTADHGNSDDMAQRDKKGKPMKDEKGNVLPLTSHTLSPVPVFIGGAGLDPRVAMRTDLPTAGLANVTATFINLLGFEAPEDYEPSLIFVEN
Procedure, shortened: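 L. major PGAM (1.25nM final) was added to substrate buffer and pinned compound, incubated 45 minutes at room temperature, then Kinase-GloPlus added; luminescence read after 10 minutes. Buffer: 100 mM TEA pH 7.6, 5 mM MgCl2, 0.01% Tween-20.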

[11] = target: Ubiquitin carboxyl-terminal hydrolase 1 (Homo sapiens) (UniProt O94782); experiment: Inhibitors of USP1/UAF1: Pilot qHTS (AID 504865);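 note: rhodamine fluorescence freed from ubiquitin-rhodamine substrate followed over time; top concentration of the series differs between compounds; % is set by controls: 0 for no effect and ±100 for the full control effect; nearly all actives have a fitted effect of over 35% in size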
Chain of Ubiquitin carboxyl-terminal hydrolase 1 (Homo sapiens) (O94782 whole entry, looked up): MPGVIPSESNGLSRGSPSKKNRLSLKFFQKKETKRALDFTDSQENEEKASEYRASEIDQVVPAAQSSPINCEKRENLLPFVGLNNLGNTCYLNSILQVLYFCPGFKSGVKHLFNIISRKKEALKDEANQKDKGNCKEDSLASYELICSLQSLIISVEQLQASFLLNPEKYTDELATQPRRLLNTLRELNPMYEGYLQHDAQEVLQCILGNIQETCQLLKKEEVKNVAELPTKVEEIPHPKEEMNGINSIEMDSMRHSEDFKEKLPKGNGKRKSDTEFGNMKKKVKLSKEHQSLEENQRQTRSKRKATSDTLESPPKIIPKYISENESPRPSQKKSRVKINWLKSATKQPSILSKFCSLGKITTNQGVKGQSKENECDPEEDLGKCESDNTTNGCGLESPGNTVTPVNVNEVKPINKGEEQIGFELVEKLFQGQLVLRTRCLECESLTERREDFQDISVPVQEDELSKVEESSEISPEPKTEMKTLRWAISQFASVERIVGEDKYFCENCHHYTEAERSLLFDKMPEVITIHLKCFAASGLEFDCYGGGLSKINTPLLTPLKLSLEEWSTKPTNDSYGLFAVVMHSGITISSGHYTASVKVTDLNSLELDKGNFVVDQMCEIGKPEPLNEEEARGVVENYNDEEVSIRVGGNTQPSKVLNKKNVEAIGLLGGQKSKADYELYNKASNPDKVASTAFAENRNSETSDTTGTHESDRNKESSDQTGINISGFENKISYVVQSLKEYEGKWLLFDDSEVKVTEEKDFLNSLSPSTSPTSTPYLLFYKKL
Procedure, shortened: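 In 50mM HEPES pH 7.8 containing 0.5mM EDTA, 1mM TCEP, 0.1 mg/ml BSA and 0.01% Tween-20, 1nM USP1/UAF1 is exposed to compound for 15 min, then Ub-Rho (150nM final) is added and fluorescence is read over time.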

[12] = qHTS for Inhibitors of ATXN expression: Validation of Cytotoxic Assay (AID 588349); note: % is set by controls: 0 for no effect and ±100 for the full control effect
Procedure, shortened: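 Toxicity of test compounds toward HEK293 cells is scored from cellular ATP content measured by CellTiter Glo. Cells receive titrated doses and incubate 72 hr at 37 degrees C beforehand.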

[13] = qHTS for Inhibitors of ATXN expression: Validation (AID 588378); note: series mostly up to about 57 µM; % is set by controls: 0 for no effect and ±100 for the full control effect; nearly all actives have a fitted effect of over 75% in size
Procedure, shortened: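 Compounds were pinned onto attached HEK293 cells carrying an ATXN2-firefly luciferase construct and incubated 24 hrs at 37 degrees C. Each well then received a fluorescent viability reagent followed by luciferase substrate for end-point luminescence.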

[14] = target: ATP-dependent 6-phosphofructokinase (Trypanosoma brucei brucei) (UniProt O15648); experiment: qHTS Assay to Find Inhibitors of T. brucei phosphofructokinase: hit validation (AID 492961);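 note: luminescence reports ADP formed as PFK phosphorylates fructose-6-phosphate with ATP; series mostly up to about 51 µM; % is set by controls: 0 for no effect and ±100 for the full control effect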
Procedure, shortened: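 Reaction: 0.1 M triethanolamine pH 8.0, 5 mM MgCl2, F6P 0.5 mM, ATP 0.1 mM, PFK 1.25 nM, 45 min RT. Read-out: ADP-Glo luminescence. Analysis: concentration-response fits, classed by r2 and efficacy.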

[15] = target: Estrogen receptor (Homo sapiens) (UniProt P03372); experiment: qHTS assay for small molecule antagonists of estrogen receptor alpha signaling (AID 588513; active = well fitted curve in the direction sought with a large enough effect in the signal ratio, with a control signal flat, not every such curve was filed as active; the % refers to the signal ratio; note: % is set by controls: 0 for no effect and ±100 for the full control effect)
Chain of Estrogen receptor (Homo sapiens) (P03372 whole entry, looked up): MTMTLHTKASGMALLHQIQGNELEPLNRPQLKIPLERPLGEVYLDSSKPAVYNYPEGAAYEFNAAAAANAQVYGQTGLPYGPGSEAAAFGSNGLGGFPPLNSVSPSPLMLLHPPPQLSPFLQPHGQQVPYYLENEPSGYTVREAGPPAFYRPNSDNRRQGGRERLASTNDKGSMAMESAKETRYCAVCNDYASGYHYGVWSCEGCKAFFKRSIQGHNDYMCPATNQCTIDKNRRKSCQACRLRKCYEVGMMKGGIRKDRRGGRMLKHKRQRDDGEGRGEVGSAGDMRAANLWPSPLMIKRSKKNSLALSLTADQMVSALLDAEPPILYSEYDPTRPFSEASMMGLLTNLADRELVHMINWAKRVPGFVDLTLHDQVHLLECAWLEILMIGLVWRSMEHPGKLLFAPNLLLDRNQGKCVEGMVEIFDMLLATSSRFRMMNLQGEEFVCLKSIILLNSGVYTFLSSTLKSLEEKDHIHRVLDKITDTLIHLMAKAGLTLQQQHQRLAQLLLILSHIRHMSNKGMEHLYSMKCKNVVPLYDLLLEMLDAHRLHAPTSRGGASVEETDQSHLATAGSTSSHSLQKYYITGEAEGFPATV
Procedure, shortened: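 Fluorescence from CCF4 substrate after 2 h at room temperature gave reporter activity; cells had been exposed to compound and 0.5nM 17-beta-estradiol for 18 h at 37 C. Hill-equation fitting yielded IC50 and maximal response.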

[16] = target: Estrogen receptor (Homo sapiens) (UniProt P03372); experiment: qHTS assay for small molecule agonists of estrogen receptor alpha signaling (AID 588514; calls by dose curve;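 note: 0% = vehicle only and 100% = reference agonist; nearly all actives have a fitted effect of over 70% in size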)
Procedure, shortened: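 Fluorescence from CCF4 cleavage reports ER-alpha-driven beta-lactamase expression in HEK 293 cells treated 18 hrs at 37 C. Data normalized to 17-beta-estradiol (20 nM) and DMSO, fitted to Hill equation.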

CC(C)(C)NCC(O)c1cc(O)cc(O)c1 (centres undefined)
2.92%: viability change [4]
inactive: Potency [1] | Potency [2] | activation [3] 0.438% | Potency [4] | outcome [5] | outcome [6] | outcome [7] | outcome [8] | outcome [9] | outcome [10] | Potency [11] | Potency [12] | Potency [13]

CN(C(=O)CCCOc1ccc2[nH]c(=O)ccc2c1)C1CCCCC1
inactive: outcome [14] | activation [3] 1.44% | outcome [5] | outcome [6] | outcome [7] | outcome [8] | outcome [9] | outcome [10] | Potency [11] | Potency [12] | Potency [13]

NCCCNCCSP(=O)(O)O
inactive: Potency [1] | Potency [2] | activation [3] 0.812% | Potency [4] | outcome [5] | outcome [6] | outcome [7] | outcome [8] | outcome [9] | outcome [10] | Potency [11] | Potency [12] | Potency [13]
4.69%: viability change [4]

CN(C)CC/C=C1\c2ccccc2COc2ccccc21
inactive: Potency [1] | Potency [2] | activation [3] 2.94% | Potency [4] | outcome [5] | outcome [6] | outcome [7] | outcome [8] | outcome [9] | outcome [10] | Potency [11] | Potency [12]
10.6%: viability change [4]

NC(=O)N1c2ccccc2C=Cc2ccccc21
inactive: Potency [1] | Potency [2] | activation [3] 0.625% | Potency [4] | outcome [5] | outcome [6] | outcome [7] | outcome [8] | outcome [9] | outcome [10] | Potency [11] | Potency [12] | Potency [13] | outcome [15] | Potency [16]
-0.0645%: viability change [4]

CCCN(CCC)CCc1cccc2c1CC(=O)N2
inactive: Potency [1] | Potency [2] | activation [3] -3.31% | Potency [4] | outcome [5] | outcome [6] | outcome [7] | outcome [8] | outcome [9] | outcome [10] | Potency [11] | Potency [12] | Potency [13]
1.11%: viability change [4]

CC(=O)Oc1cc(C(C)C)c(OCCN(C)C)cc1C
inactive: Potency [1] | Potency [2] | activation [3] 1.31% | Potency [4] | outcome [5] | outcome [6] | outcome [7] | outcome [8] | outcome [10] | Potency [11] | Potency [12] | Potency [13]
-6.98%: viability change [4]

CCCNC(C)C(=O)Nc1ccccc1C (centres undefined)
-6.89%: viability change [4]
inactive: Potency [1] | Potency [2] | activation [3] 1.5% | Potency [4] | outcome [5] | outcome [6] | outcome [7] | outcome [8] | outcome [9] | outcome [10] | Potency [11] | Potency [13]

C=CCc1ccccc1OCC(O)CNC(C)C (centres undefined)
inactive: Potency [1] | Potency [2] | activation [3] 0.312% | Potency [4] | outcome [5] | outcome [6] | outcome [7] | outcome [8] | outcome [9] | outcome [10] | Potency [11] | Potency [12]
-7.73%: viability change [4]

C[N+](C)(C)CCOC(N)=O
14%: viability change [4]
inactive: Potency [1] | Potency [2] | Potency [4] | outcome [5] | outcome [6] | outcome [7] | outcome [8] | outcome [9] | outcome [10] | Potency [11] | Potency [12] | Potency [13]
active: activation [3] 30.9%

O=C(O)CCCCCCCC(=O)O
inactive: Potency [1] | Potency [2] | activation [3] -3.19% | Potency [4] | outcome [5] | outcome [6] | outcome [7] | outcome [8] | outcome [9] | outcome [10] | Potency [11] | Potency [12] | Potency [13]
9.01%: viability change [4]

O=C(O)CN(CCN(CC(=O)O)CC(=O)O)CCN(CC(=O)O)CC(=O)O
-0.829%: viability change [4]
inactive: Potency [1] | Potency [2] | activation [3] 1.81% | Potency [4] | outcome [5] | outcome [6] | outcome [7] | outcome [8] | outcome [9] | outcome [10] | Potency [11] | Potency [13]

CCCN(CCC)C(=O)C(CCC(=O)O)NC(=O)c1ccccc1 (centres undefined)
-16.1%: viability change [4]
inactive: Potency [1] | Potency [2] | activation [3] 1.56% | Potency [4] | outcome [5] | outcome [6] | outcome [7] | outcome [8] | outcome [9] | outcome [10] | Potency [11] | Potency [12] | Potency [13]

CCCN1C[C@H](CSC)C[C@@H]2c3cccc4[nH]cc(c34)C[C@H]21
inactive: Potency [1] | Potency [2] | activation [3] 1.44% | Potency [4] | outcome [5] | outcome [6] | outcome [7] | outcome [8] | outcome [10] | Potency [11] | Potency [12] | Potency [13]
2.56%: viability change [4]

CCC(=O)c1ccc2c(c1)N(CCCN(C)C)c1ccccc1S2
inactive: Potency [1] | Potency [2] | activation [3] 1.56% | Potency [4] | outcome [5] | outcome [6] | outcome [7] | outcome [8] | outcome [9] | outcome [10] | Potency [11]
-14.9%: viability change [4]

C(=C\c1ccccc1)/CN1CCN(C(c2ccccc2)c2ccccc2)CC1
inactive: Potency [1] | Potency [2] | activation [3] 0.438% | Potency [4] | outcome [5] | outcome [6] | outcome [7] | outcome [8] | outcome [10] | Potency [12] | Potency [13]
-2.4%: viability change [4]

CNCCCN1c2ccccc2CCc2ccccc21
inactive: Potency [1] | Potency [2] | Potency [4] | outcome [5] | outcome [6] | outcome [7] | outcome [8] | outcome [9] | outcome [10] | Potency [11]
-3.92%: viability change [4]

Cc1ccc(=O)n(-c2ccccc2)c1
-2.33%: viability change [4]
inactive: Potency [1] | Potency [2] | activation [3] 0.875% | Potency [4] | outcome [5] | outcome [6] | outcome [7] | outcome [8] | outcome [10] | Potency [11] | Potency [12] | Potency [13]

CC[N+](C)(C)c1cccc(O)c1
0.744%: viability change [4]
inactive: Potency [1] | Potency [2] | Potency [4] | outcome [5] | outcome [6] | outcome [7] | outcome [8] | outcome [10] | Potency [11] | Potency [12] | Potency [13]
